# Experimental data published in PubChem BioAssay (EPA / NIEHS).
# “And” between values parts separate entries of the source, which are not always exact repeats. Equal values may be shown once. Inconclusive results are not listed. A structure can be active in one record and inactive in another. The source made the active and inactive calls. How the source made its calls, unless noted: active means hit-call score of the fitted dose curve at least 0.9, where 1 is the maximum; inconclusive means response in the unintended direction; inactive means score below 0.9.
# Columns and labels:
# [1] = molecular target: rat Neurokinin-1 Receptor (NK1), Tacr1 (gene 24807) (UniProt P14600); experiment: NVS_GPCR_rNK1: NovaScreen (NVS) G Protein-Coupled Receptor Assay for rat Neurokinin-1 Receptor (NK1) (AID 2283309)
# Procedure, shortened: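 Rat submaxillary gland membranes; radioligand displacement read by filter-based scintillation counting after 1 h. Primary screen in duplicate at 25 uM; actives retested in concentration series; loss of binding fitted versus DMSO.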
# [2] = molecular target: rat Opioid Receptor, Non-selective Sodium (Na+) Binding, Oprm1 (gene 25601) (UniProt P33535); experiment: NVS_GPCR_rOpiate_NonSelectiveNa: NovaScreen (NVS) G Protein-Coupled Receptor Assay for rat Opioid Receptor, Non-selective Sodium (Na+) Binding (AID 2283311)
# Procedure, shortened: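 Rat forebrain membranes, radioligand displacement with filter scintillation counting, 1.5 h incubation. Screened in duplicate at 25 µM; hits then run in concentration-response up to 50 µM; loss of binding fitted versus DMSO.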
# [3] = molecular target: rat Neonicotinoid receptor (NNR), Chrna7 (gene 25302) (UniProt Q05941); experiment: NVS_LGIC_rNNR_BungSens: NovaScreen (NVS) Ligand-Gated Ion Channel Assay for rat Neonicotinoid receptor (NNR) (AID 2283315)
# Procedure, shortened: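 Radioligand displacement binding on rat cortical membranes, 2.5 h incubation, filtration and scintillation counting. Loss of specific binding fitted relative to DMSO.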
# [4] = molecular target: Sodium channel protein type 1 subunit alpha (Rattus norvegicus) (UniProt P04774); experiment: NVS_IC_rNaCh_site2: NovaScreen (NVS) Ion Channel Assay for rat Sodium Channel, Site 2 (NaCh) (AID 2283322);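 further: hit means loss of radioligand binding signal relative to DMSO so AC50 marks displacement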
# Procedure, shortened: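 Membranes: rat forebrain. Format: competitive radioligand displacement, filter separation, scintillation readout, 1 h exposure. Primary screen in duplicate at 25 uM; actives retested in concentration series.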
# [5] = molecular target: rat Glutamate, NMDA Agonist Site (GluNMDA), Grin1 (gene 24408) (UniProt P35439); experiment: NVS_LGIC_rGluNMDA_Agonist: NovaScreen (NVS) Ligand-Gated Ion Channel Assay for rat Glutamate, NMDA Agonist Site (GluNMDA) (AID 2283327)
# Procedure, shortened: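 Rat forebrain membranes, radioligand binding in the agonist-site protocol; 1 h after dosing; filter-based scintillation counting. Single-concentration duplicate screen at 25 uM, then concentration-response up to 50 uM for actives; gain-of-signal vs DMSO.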
# [6] = molecular target: rat Thyrotropin Releasing Hormone Receptor (TRH), Trhr (gene 25570) (UniProt Q01717); experiment: NVS_GPCR_rTRH: NovaScreen (NVS) G Protein-Coupled Receptor Assay for rat Thyrotropin Releasing Hormone Receptor (TRH) (AID 2283329);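 further: hit means lower bound tracer signal versus DMSO baseline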
# Procedure, shortened: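 Rat forebrain membranes; radioligand displacement at TRH receptor by filter-based scintillation counting, read 4 h after dosing. Duplicate single-point screen at 25 uM, actives rerun in concentration series; loss of signal relative to DMSO.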
# [7] = molecular target: human Peripheral-type Benzodiazepine Receptor (PBR), TSPO (gene 706) (UniProt P30536); experiment: NVS_MP_hPBR: NovaScreen (NVS) Membrane Protein Assay for human Peripheral-type Benzodiazepine Receptor (PBR) (AID 2283331);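 further: hits reduce radioligand binding relative to DMSO baseline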
# Procedure, shortened: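 Radioligand displacement on human colonic cell membranes, 1 h incubation; bound radioactivity by filtration and scintillation counting. Primary screen in duplicate at 25 uM single concentration, actives followed up in concentration series; loss of binding versus DMSO.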
# [8] = molecular target: rat Neurokinin-3 Receptor (NK3), Tacr3 (gene 24808) (UniProt P16177); experiment: NVS_GPCR_rNK3: NovaScreen (NVS) G Protein-Coupled Receptor Assay for rat Neurokinin-3 Receptor (NK3) (AID 2283310)
# Procedure, shortened: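 Rat cortical membranes; radioligand binding with filtration and scintillation counting, 2 h after dosing. Primary screen in duplicate at 25 uM, then concentration-response up to 50 uM; loss of binding signal relative to DMSO.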
# [9] = NVS_IC_rCaDHPRCh_L: NovaScreen (NVS) Ion Channel Assay for rat Calcium Channel, Type L, Dihydropyridine Site (CaDHPRCh_L) (AID 2283320)
# Procedure, shortened: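 Radioligand binding to dihydropyridine site on rat cortical membranes, filter-based scintillation counting, 1 h after dosing. Screened in duplicate at 25 uM; actives rerun in concentration-response up to 50 uM. Loss of signal versus DMSO baseline.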
# [10] = molecular target: rat Glutamate Metabotropic Receptor 5 (MGluR5), Grm5 (gene 24418) (UniProt P31424); experiment: NVS_GPCR_rmMGluR5: NovaScreen (NVS) G Protein-Coupled Receptor Assay for rat Glutamate Metabotropic Receptor 5 (MGluR5) (AID 2283307)
# Procedure, shortened: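 Rat whole-brain membrane preparation; filter-based radioligand binding read by scintillation counting, 1.5 h after dosing. Single-point screen at 25 uM in duplicate; hits over threshold (e.g. 30% inhibition) retested in concentration-response up to 50 uM; loss of signal vs DMSO.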
# [11] = molecular target: rat Vasopressin 1 Receptor (V1), Avpr1a (gene 25107) (UniProt P30560); experiment: NVS_GPCR_rV1: NovaScreen (NVS) G Protein-Coupled Receptor Assay for rat Vasopressin 1 Receptor (V1) (AID 2283316)
# Procedure, shortened: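 Radioligand binding on rat liver membranes, 1.5 h incubation, filter-based scintillation counting. Single 25 uM screen in duplicate; chemicals meeting threshold (e.g. 30% inhibition) run in concentration-response up to 50 uM.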
# [12] = molecular target: Glutamate receptor ionotropic, kainate 1 (Rattus norvegicus) (UniProt P22756); experiment: NVS_IC_rKAR: NovaScreen (NVS) Ion Channel Assay for rat Kainic Acid Receptors (KAR) (AID 2283334; active means hit-call score of the fitted dose curve at least 0.9, where 1 is the maximum; inactive means score below 0.9)
# Procedure, shortened: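 Radioligand displacement binding using rat forebrain membranes, 1 h incubation, filter-based scintillation counting. Screened in duplicate at 25 uM, with actives retested in concentration-response up to 50 uM; fitted against DMSO.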
# [13] = molecular target: human Serotonin, 5-Hydroxytryptamine Receptor 3 (5HT3), HTR3A (gene 3359) (UniProt P46098); experiment: NVS_LGIC_h5HT3: NovaScreen (NVS) Ligand-Gated Ion Channel Assay for human Serotonin, 5-Hydroxytryptamine Receptor 3 (5HT3) (AID 2283325)
# Procedure, shortened: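 Radioligand displacement binding to human 5-HT3 from HEK293 membranes, read by filter-based scintillation counting after 1 h. Screen at 25 uM in duplicate; chemicals passing threshold were retested in concentration-response up to 50 uM.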
# [14] = molecular target: human Constitutive Androstane Receptor (CAR), NR1I3 (gene 9970) (UniProt Q14994); experiment: NVS_NR_hCAR_Agonist: NovaScreen (NVS) Nuclear Receptor Binding Assay for human Constitutive Androstane Receptor Agonism (CAR) (AID 2283328)
# Procedure, shortened: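 Cell-free TR-FRET binding readout with extracted human CAR protein, read 1 h after dosing. Gain of signal fitted against DMSO baseline. Single-concentration duplicates at 25 uM, then concentration-response up to 50 uM for actives.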
# [15] = molecular target: rat Glutamate, AMPA Site (AMPA), Gria1 (gene 50592) (UniProt P19490); experiment: NVS_LGIC_rAMPA: NovaScreen (NVS) Ligand-Gated Ion Channel Assay for rat Glutamate, AMPA Site (AMPA) (AID 2283324)
# Procedure, shortened: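 Rat forebrain membranes; radioligand binding read 1 h after dosing by filtration and scintillation counting. Duplicate single-point screen at 25 uM, then concentration-response to 50 uM for threshold hits (e.g. 30% inhibition); loss of signal vs DMSO.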
# [16] = molecular target: bovine Gamma-Aminobutyric Acid Type A Receptor BDZ, alpha 5 site (GABARa5), GABRA5 (gene 523515) (UniProt Q08E50); experiment: NVS_LGIC_bGABARa5: NovaScreen (NVS) Ligand-Gated Ion Channel Assay for bovine Gamma-Aminobutyric Acid Type A Receptor BDZ, alpha 5 site (GABARa5) (AID 2283323)
# Procedure, shortened: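 Radioligand competitive displacement binding on bovine hippocampal membranes, read 1 hr after dosing by filter-based scintillation counting. Primary screen at 25 uM in duplicate; actives (e.g. ≥30% inhibition) then run in concentration-response up to 50 uM.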
# [17] = molecular target: rat Somatostatin Receptor (SST), Sstr1 (gene 25033) (UniProt P28646); experiment: NVS_GPCR_rSST: NovaScreen (NVS) G Protein-Coupled Receptor Assay for rat Somatostatin Receptor (SST) (AID 2283314)
# Procedure, shortened: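 Rat forebrain membranes; radioligand displacement read by filter-based scintillation counting 1 h after dosing. Primary screen in duplicate at 25 uM. Actives (e.g., 30% inhibition) were rerun as concentration-response to 50 uM max and fitted against DMSO.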
# [18] = molecular target: rat Gamma-Aminobutyric Acid Type A Receptor, Non-Selective (GABAR-NonSelective), Gabra1 (gene 29705) (UniProt P62813); experiment: NVS_LGIC_rGABAR_NonSelective: NovaScreen (NVS) Ligand-Gated Ion Channel Assay for rat Gamma-Aminobutyric Acid Type A Receptor, Non-Selective (GABAR-NonSelective) (AID 2283326)
# Procedure, shortened: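 Radioligand displacement on rat whole-brain extract, 1 h, filter scintillation readout; signal loss fitted versus DMSO. Primary screen in duplicate at 25 uM; hits (e.g. ≥30% inhibition) retested in concentration-response up to 50 uM.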
# [19] = molecular target: human Androgen Receptor (AR), AR (gene 367) (UniProt P10275); experiment: NVS_NR_hAR: NovaScreen (NVS) Nuclear Receptor Binding Assay for human Androgen Receptor (AR) (AID 2283332)
# Procedure, shortened: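 LnCAP cell-free extract; radioligand displacement read by scintillation counting after 20 h. Primary screen single concentration 25 uM in duplicate, actives then run as concentration series; loss-of-signal fitted relative to DMSO baseline.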
# human Peripheral-type Benzodiazepine Receptor (PBR), TSPO (gene 706), sequence (P30536 whole entry, looked up): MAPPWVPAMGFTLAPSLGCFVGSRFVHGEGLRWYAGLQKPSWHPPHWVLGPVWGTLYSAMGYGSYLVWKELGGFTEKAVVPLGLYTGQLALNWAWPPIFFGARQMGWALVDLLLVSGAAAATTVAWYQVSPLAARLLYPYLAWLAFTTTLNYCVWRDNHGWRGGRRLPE
# rat Neonicotinoid receptor (NNR), Chrna7 (gene 25302), sequence (Q05941 whole entry, looked up): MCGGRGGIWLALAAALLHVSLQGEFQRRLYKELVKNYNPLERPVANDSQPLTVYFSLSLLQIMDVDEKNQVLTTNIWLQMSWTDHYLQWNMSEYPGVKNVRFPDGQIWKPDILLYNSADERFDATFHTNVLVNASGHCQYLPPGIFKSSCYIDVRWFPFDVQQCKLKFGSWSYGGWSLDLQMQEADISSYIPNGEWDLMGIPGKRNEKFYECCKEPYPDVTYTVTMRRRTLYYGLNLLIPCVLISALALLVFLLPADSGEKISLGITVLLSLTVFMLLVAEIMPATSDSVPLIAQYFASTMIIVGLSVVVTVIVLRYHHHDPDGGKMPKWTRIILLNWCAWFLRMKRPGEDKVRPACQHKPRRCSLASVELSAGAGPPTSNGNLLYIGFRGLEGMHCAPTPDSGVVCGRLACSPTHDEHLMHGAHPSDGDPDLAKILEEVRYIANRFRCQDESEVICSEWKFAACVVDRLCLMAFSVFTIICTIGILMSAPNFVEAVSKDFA
# Glutamate receptor ionotropic, kainate 1 (Rattus norvegicus), sequence (P22756 whole entry, looked up): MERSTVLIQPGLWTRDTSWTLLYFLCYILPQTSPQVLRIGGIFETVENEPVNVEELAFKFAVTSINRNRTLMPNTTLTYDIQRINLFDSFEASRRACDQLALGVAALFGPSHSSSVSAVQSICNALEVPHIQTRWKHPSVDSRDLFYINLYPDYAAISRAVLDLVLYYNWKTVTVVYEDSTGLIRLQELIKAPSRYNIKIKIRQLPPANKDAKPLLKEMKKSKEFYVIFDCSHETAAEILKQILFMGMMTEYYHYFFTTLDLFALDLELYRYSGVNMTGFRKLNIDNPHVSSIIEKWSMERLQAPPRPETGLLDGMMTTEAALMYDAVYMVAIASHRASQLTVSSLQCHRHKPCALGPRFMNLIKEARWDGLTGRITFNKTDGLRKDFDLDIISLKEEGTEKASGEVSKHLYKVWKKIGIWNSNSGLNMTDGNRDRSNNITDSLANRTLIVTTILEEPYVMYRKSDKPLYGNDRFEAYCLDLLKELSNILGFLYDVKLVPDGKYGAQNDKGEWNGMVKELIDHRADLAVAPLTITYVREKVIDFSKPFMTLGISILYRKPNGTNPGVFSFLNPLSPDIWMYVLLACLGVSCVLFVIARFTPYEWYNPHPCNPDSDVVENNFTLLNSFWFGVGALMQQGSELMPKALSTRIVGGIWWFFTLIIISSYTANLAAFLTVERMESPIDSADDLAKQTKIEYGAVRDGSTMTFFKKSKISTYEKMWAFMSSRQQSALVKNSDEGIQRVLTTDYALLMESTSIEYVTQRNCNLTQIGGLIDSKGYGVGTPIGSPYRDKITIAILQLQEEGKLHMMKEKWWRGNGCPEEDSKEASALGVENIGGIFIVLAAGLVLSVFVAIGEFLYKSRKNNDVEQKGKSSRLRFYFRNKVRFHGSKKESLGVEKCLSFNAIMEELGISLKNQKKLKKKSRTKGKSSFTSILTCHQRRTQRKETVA
# rat Glutamate, AMPA Site (AMPA), Gria1 (gene 50592), sequence (P19490 whole entry, looked up): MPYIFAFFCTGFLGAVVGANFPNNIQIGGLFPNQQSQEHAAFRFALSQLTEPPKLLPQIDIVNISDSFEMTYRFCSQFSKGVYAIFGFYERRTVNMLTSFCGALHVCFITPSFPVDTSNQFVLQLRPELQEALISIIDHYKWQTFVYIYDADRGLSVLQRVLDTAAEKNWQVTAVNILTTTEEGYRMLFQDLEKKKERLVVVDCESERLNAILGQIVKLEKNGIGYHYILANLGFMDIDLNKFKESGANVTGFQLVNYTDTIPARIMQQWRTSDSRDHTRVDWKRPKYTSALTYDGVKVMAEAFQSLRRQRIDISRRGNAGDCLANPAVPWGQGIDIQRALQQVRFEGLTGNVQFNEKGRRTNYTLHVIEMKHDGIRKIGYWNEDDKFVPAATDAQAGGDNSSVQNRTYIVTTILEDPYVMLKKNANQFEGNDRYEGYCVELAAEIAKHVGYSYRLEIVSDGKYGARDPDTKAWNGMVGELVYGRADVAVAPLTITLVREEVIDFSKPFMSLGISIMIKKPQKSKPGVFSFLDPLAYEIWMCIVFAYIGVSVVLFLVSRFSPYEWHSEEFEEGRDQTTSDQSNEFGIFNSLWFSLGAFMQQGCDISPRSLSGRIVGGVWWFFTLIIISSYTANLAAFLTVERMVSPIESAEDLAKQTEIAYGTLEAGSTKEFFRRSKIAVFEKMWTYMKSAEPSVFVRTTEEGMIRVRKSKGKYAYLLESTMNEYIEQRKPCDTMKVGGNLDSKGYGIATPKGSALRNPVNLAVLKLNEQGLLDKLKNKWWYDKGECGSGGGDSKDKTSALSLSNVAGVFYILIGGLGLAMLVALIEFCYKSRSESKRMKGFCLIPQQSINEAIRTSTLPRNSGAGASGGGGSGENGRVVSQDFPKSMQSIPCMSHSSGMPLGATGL
# rat Opioid Receptor, Non-selective Sodium (Na+) Binding, Oprm1 (gene 25601), sequence (P33535 whole entry, looked up): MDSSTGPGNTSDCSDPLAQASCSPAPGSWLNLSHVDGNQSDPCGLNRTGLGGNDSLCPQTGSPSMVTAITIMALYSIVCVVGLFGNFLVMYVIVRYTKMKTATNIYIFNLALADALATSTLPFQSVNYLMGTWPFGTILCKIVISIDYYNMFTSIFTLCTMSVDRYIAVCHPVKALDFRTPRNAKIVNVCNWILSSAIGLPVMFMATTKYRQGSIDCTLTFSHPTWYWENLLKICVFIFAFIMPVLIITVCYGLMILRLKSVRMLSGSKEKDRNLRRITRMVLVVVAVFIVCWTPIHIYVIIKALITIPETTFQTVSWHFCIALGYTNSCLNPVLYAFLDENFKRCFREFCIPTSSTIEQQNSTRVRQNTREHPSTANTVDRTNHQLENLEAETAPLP
# rat Thyrotropin Releasing Hormone Receptor (TRH), Trhr (gene 25570), sequence (Q01717 whole entry, looked up): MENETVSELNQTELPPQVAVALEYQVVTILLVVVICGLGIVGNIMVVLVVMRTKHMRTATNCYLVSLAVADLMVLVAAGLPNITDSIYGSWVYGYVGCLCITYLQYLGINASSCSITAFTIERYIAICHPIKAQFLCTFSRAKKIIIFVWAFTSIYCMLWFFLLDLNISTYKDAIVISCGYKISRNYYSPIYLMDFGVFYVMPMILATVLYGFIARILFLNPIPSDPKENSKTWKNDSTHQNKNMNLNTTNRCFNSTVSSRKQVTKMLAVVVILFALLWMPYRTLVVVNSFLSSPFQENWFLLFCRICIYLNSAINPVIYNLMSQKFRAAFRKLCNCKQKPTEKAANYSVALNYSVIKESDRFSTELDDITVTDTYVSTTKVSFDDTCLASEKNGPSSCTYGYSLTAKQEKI
# rat Vasopressin 1 Receptor (V1), Avpr1a (gene 25107), sequence (P30560 whole entry, looked up): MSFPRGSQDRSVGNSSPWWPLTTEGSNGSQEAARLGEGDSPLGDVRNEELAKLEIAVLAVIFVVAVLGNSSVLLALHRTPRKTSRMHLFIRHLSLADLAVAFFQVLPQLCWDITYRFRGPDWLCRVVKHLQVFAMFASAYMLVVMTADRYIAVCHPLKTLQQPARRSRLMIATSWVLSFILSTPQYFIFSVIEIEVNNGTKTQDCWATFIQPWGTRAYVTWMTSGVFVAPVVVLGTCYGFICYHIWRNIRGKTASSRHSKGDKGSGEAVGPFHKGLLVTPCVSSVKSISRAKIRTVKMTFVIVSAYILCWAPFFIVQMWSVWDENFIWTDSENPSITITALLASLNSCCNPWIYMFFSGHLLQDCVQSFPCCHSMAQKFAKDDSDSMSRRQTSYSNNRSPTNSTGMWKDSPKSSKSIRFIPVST
# human Serotonin, 5-Hydroxytryptamine Receptor 3 (5HT3), HTR3A (gene 3359), sequence (P46098 whole entry, looked up): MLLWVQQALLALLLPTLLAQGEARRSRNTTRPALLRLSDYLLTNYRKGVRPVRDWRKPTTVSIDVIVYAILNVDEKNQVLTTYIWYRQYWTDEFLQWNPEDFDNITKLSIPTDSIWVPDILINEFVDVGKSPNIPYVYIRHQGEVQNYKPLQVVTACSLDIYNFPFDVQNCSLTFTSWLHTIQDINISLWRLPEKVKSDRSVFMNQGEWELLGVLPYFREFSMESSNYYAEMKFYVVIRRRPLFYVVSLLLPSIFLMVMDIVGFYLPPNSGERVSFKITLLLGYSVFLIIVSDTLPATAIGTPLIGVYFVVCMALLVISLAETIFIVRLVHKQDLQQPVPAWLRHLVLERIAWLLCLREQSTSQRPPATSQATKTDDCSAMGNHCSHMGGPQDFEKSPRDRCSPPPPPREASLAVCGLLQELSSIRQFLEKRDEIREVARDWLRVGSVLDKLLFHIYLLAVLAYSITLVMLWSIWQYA
# rat Neurokinin-1 Receptor (NK1), Tacr1 (gene 24807), sequence (P14600 whole entry, looked up): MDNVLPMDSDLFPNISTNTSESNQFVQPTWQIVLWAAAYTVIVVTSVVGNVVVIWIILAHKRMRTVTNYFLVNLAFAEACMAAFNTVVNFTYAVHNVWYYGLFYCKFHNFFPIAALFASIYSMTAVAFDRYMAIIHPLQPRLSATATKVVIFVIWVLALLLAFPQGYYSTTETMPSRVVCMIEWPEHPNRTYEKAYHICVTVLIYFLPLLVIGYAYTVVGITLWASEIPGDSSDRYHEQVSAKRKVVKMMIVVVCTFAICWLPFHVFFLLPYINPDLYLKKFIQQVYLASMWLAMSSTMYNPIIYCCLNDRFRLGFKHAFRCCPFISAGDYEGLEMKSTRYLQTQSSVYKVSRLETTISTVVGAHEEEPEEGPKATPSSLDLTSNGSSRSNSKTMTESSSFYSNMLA
# human Constitutive Androstane Receptor (CAR), NR1I3 (gene 9970), sequence (Q14994 whole entry, looked up): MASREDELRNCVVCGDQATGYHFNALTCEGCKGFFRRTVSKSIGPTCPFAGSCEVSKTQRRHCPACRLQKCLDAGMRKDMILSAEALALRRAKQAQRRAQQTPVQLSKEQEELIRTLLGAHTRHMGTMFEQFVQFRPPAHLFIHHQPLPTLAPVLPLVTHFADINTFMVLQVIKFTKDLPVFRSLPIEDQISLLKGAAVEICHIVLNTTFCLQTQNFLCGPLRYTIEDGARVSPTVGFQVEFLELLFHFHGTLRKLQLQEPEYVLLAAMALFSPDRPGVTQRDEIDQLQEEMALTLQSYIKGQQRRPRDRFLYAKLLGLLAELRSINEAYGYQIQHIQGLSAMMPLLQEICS
smiles,measurement,setting,value
COc1cc(C(=O)NC2CCN(C)CC2)ccc1Nc1ncc2c(n1)N(C1CCCC1)CC(F)(F)C(=O)N2C,AC50,[1],13.9 µM (active)
same,outcome,[2],inactive
same,outcome,[3],inactive
same,AC50,[4],2.03 µM (active)
same,AC50,[5],11.5 µM (active)
same,outcome,[6],inactive
same,outcome,[7],inactive
CCN(CC)C(=O)c1cc(S(=O)(=O)Cc2ccccc2)c(N2CCC(c3ccccc3)CC2)cc1N(CC)CCN(C)C,AC50,[1],23.4 µM (active)
same,outcome,[2],inactive
same,AC50,[4],0.419 µM (active)
same,AC50,[7],3.31 µM (active)
O=C1c2ccccc2C(=O)N1CCc1noc(-c2ccc(CN3CCCCCC3)s2)n1,AC50,[1],12 µM (active)
same,outcome,[8],inactive
same,outcome,[3],inactive
same,AC50,[9],6.2 µM (active)
same,AC50,[4],13.4 µM (active)
same,outcome,[6],inactive
c1ccc(C[n+]2cccc3ccccc32)cc1,outcome,[1],inactive
same,AC50,[3],25 µM (active)
same,AC50,[4],10.7 µM (active)
CC(C)(C)c1csc(-c2cc3cc(OCc4ccccc4CC(=O)O)ccc3o2)n1,outcome,[1],inactive
same,outcome,[3],inactive
Cc1occc1C(=O)Nc1ccc(C(=O)N2CCC(F)(F)/C(=C\C(=O)N3CCC(N4CCCCC4)CC3)c3ccccc32)cc1,outcome,[10],inactive
same,AC50,[1],11.7 µM (active)
same,AC50,[2],5.68 µM (active)
same,AC50,[3],4.14 µM (active)
same,outcome,[11],inactive
same,AC50,[4],4.89 µM (active)
same,outcome,[6],inactive
O=C1O[C@H]([C@@H](O)CO)C(O)=C1O,AC50,[11],6.57 µM (active)
same,outcome,[5],inactive
CCCCCc1ccc(N)cc1,outcome,[6],inactive
CCCCCCCCN(C)CCCCCCCC,AC50,[9],16.4 µM (active)
same,AC50,[4],11.8 µM (active)
same,outcome,[12],inactive
Oc1ccc2ccccc2c1,outcome,[7],inactive
COc1cccc([C@H](O)C2CCN(CCc3ccc(F)cc3)CC2)c1OC,AC50,[2],15.7 µM (active)
same,AC50,[9],25 µM (active)
same,AC50,[4],3.64 µM (active)
same,outcome,[13],inactive
Clc1ccccc1C(c1ccccc1)(c1ccccc1)n1ccnc1,outcome,[2],inactive
same,AC50,[11],36.5 µM (active)
Cc1c2ccccc2c(C)c2c1ccc1ccccc12,AC50,[11],25 µM (active)
same,outcome,[14],inactive
same,AC50,[7],14.6 µM (active)
O=C(O)Cn1c(=O)n(Cc2ccc(Br)cc2F)c(=O)c2ccc(Cl)cc21,outcome,[5],inactive
same,outcome,[7],inactive
NC(=O)c1nc(-c2cccc(-c3cc(F)ccc3OCC(F)(F)C(F)(F)F)c2)n[nH]1,AC50,[4],0.574 µM (active)
same,outcome,[7],inactive
CCCCOC(=O)c1ccc(O)cc1,AC50,[2],25 µM (active)
same,outcome,[15],inactive
same,outcome,[14],inactive
same,AC50,[7],19.6 µM (active) and 25 µM (active)
CC(C)(O)c1ccc(CNC(=O)c2cccnc2Oc2ccc3nonc3c2)cc1,outcome,[16],inactive
same,outcome,[13],inactive
same,AC50,[7],2.34 µM (active)
CCCCCCCCCC(=O)O,outcome,[15],inactive
Clc1cc(Cl)c2c(c1)N=C1CCCCCN1C2,AC50,[3],5.61 µM (active)
same,AC50,[4],6.64 µM (active)
same,AC50,[13],12.5 µM (active)
O=c1[nH]sc2ccccc12,outcome,[17],inactive
same,outcome,[15],inactive
same,outcome,[12],inactive
CCCCOC(=O)CC(CC(=O)OCCCC)(OC(C)=O)C(=O)OCCCC,outcome,[7],inactive
O=C1CCC(C2CCCCC2)CC1,outcome,[3],inactive
same,outcome,[6],inactive
OC12N=C(c3ccccc3)SC1Cc1cc(Cl)ccc12 (stereo not given),AC50,[18],2.62 µM (active)
same,outcome,[7],inactive
CC[C@@H]1C[C@H](N(Cc2cc(C(F)(F)F)cc(C(F)(F)F)c2)C(C)=O)c2cc(C(F)(F)F)ccc2N1C(=O)OC(C)C,outcome,[7],inactive
O=C(O)Cc1cc(I)c(Oc2ccc(O)c(I)c2)c(I)c1,outcome,[3],inactive
O=c1c(-c2ccc(O)cc2)coc2cc(O)cc(O)c12,outcome,[2],inactive
same,AC50,[7],8.19 µM (active)
same,outcome,[19],inactive
CCCC(=O)OCCC(C)C,outcome,[12],inactive
Cc1cc2c(cc1C(F)(F)F)N(C(=O)Nc1ccc(Oc3cccnc3C)nc1)CC2,AC50,[18],8.52 µM (active)
Cc1ccc2oc(CN(Cc3ccccc3)C(=O)Nc3c(F)cc(F)cc3F)c(-c3ccc(Cl)cc3)c2c1,AC50,[7],2.6 µM (active)
CC/C(=C(/CC)c1ccc(O)cc1)c1ccc(O)cc1,AC50,[17],25 µM (active)
same,outcome,[15],inactive
same,AC50,[7],202 nM (active) and 13.5 µM (active)
same,outcome,[7],inactive
